Compounds without any hit were thinned out: in the full panel of roughly 83,000, 20% have a hit.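 96-well plates, one dose, 48 hours. Percent growth reported; active if below 10.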 A number with no mark means an inactive call. The source made the active and inactive calls.
system: MDA-MB-468 breast; experiment: NCI-60 one-dose screen, 48 h (100 = growth as untreated, 0 = no growth, -100 = all killed); conditions: 10 µM unless noted

Row | Compound | growth
1 | C[C@]12CC[C@H](O)CC1=CC[C@@H]1[C@@H]2CC[C@]2(C)C(c3cccnc3)=CC[C@@H]12 | 15.2%
2 | CC[C@]12C=CCN3CC[C@@]4(c5cc(NC(=O)COc6cc(O)c7c(=O)cc(-c8ccccc8)oc7c6)c(OC)cc5N(C)[C@H]4[C@@](O)(C(=O)OC)[C@@H]1OC(C)=O)[C@@H]32 | -74.6% (active)
3 | Cc1ccc2cccc(OC(=O)Nc3cccc(C(F)(F)F)c3)c2n1 | 75.4%
4 | COc1cnc2c(c1)C(=O)c1c-2n(CCCN2CCCC2)c(=O)c2cc(F)ccc12 | -29.5% (active)
5 | CCCCCCCCc1ccc(CCC(N)(CO)CO)cc1 | -93.1% (active)
6 | COc1cc2cc(Oc3ccc(NC(=O)c4cccc(C(F)(F)F)c4)cc3)c(C)nc2cc1OC | 9.35% (active)
7 | Cc1ccc(NC(=O)c2ccc(CN3CCN(C)CC3)cc2)cc1Oc1ccc(-c2[nH]nc3ncnc(N)c23)cc1 | 59.3%
8 | CC(C)=CCNc1ncnc2c1ncn2C1OC(COP(=O)(O)O)C(O)C1O (configuration not stated) | 23.3%
9 | NC1(N)C=CC2=C(C=C1)C1(N)C3=C(C=CC(N)(N)C=C3)N2C2(N)C3=C(C=CC(N)(N)C=C3)N1C1=C2C=CC(N)(N)C=C1 | 72.3%
10 | Nc1cccc(-c2nc3sccn3c2-c2ccnc(NCCCNS(=O)(=O)c3cccc4ccccc34)n2)c1 | 18.2%
11 | COc1ccc(N=C2NN=C(c3c[nH]c4ccccc34)CS2)cc1OC | 10.5%
12 | O=C(CCN1CCCC1)Nc1ccc2c(NCc3ccc(F)cc3)c3ccccc3nc2c1 | -46.1% (active)

Source: PubChem BioAssay (NCI)
